# In the library only some 2.2% were active in any assay of this set; here they are far more common.
# NPR2 activator – GC-B (human) receptor activation; 0.11% of 370,000 active; activation, % at 10 µM; P20594; HEK293-GC-B cells, CNP EC30, cGMP TR-FRET; 0% at EC30 CNP, 100% saturating CNP;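 active = activation at 10 µM reaching about 35% in either raw or pattern-adjusted values, limit read from the data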
# ADAM17 inh – inhibits human ADAM17. recombinant ADAM17, EDANS/DABCYL FRET peptide cleavage. inhibition, % at 6.95 µM. 0.83% of 370,000 active. AID 720648;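 active = inhibition above the mean of compounds lying between control limits plus 3 SD, set per campaign, cut at about 8.5% in these data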;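 also: 0% = DMSO-only wells as the low control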
# ADAM10 inh – inhibitors of human ADAM10; O14672; recombinant ADAM10, EDANS/DABCYL FRET peptide cleavage, 3 h; inhibition, % at 7 µM; 0.62% of 370,000 active; AID 720582;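 active = inhibition above a per-campaign cutoff equal to the mean of compounds falling between control-based bounds plus 3 SD, cut at about 20% in these data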;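 also: 0% = DMSO wells while the 100% control is not disclosed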
# GC-A act – GC-A (human) enzyme activation. P16066. HEK293 GC-A cells, cGMP TR-FRET, EC30 ANP; 0% at EC30 ANP, 100% saturating ANP. activation, % at 10 µM. 0.14% of 370,000 active. AID 1671463; in the data active = activation above about 40%
# Target sequence (P16066 whole entry, looked up): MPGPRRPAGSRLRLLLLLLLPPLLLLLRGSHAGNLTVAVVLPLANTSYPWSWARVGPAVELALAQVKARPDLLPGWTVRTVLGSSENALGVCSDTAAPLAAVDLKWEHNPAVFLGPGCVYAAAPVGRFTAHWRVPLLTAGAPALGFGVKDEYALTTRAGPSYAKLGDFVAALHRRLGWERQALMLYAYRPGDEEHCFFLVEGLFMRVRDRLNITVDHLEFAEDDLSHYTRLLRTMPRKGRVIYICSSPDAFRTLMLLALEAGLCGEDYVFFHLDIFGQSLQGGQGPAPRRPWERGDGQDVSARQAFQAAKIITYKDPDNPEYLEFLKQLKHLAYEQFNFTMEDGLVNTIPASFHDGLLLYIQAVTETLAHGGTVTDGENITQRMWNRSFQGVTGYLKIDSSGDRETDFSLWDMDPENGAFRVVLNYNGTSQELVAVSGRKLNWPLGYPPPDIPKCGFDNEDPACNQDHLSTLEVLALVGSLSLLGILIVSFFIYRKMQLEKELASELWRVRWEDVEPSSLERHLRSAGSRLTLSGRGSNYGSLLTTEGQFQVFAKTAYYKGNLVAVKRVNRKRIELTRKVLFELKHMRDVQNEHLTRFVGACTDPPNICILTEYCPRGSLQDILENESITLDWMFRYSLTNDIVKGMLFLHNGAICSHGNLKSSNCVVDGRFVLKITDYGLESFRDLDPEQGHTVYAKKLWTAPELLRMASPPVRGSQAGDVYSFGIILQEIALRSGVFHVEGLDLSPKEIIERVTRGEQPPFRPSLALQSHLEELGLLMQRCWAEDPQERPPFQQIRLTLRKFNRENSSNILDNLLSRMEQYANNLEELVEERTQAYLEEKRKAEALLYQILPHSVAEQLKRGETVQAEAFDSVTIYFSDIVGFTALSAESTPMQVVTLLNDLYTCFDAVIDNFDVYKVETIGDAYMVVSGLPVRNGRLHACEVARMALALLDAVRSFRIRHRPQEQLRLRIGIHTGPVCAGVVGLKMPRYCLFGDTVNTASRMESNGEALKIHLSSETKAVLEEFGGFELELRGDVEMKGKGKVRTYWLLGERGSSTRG
# KLK7 zymogen act – activators of human kallikrein-7 zymogen. P49862. purified proKLK7, EDANS-DABCYL substrate fluorescence; 100% is mature enzyme control, 0% vehicle. activation, % at 7 µM. 0.9% of 370,000 active;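 active = activation above the mean of all tested compounds plus 3 SD, computed per campaign excluding outliers beyond control limits, cut at about 13% in these data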
# ADAM10 confirm – human ADAM10 inhibition, confirmation; shares compounds with ADAM10 inh; ADAM10 QFRET peptide cleavage, EDANS fluorescence; inhibition, % at 6.95 µM; 1% of 2,100 active; AID 743208;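 active = inhibition above about 20% chosen separately for each screening run, limit read from the data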;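 also: 0% = DMSO wells and 100% = marimastat wells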
# ADAM17 ctr – counter-screen for ADAM10 exosite inhibitors: inhibitors of human ADAM17. shares compounds with ADAM10 inh. ADAM17 QFRET peptide cleavage, EDANS fluorescence. inhibition, % at 6.95 µM. 0.5% of 2,100 active. AID 743214;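 active = mean triplicate inhibition above the solvent-only control wells' mean plus 3 SD, cut at about 12% in these data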;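 also: 0% = DMSO wells and 100% = marimastat wells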
# ADAM10 ctr – ADAM10 inhibition, counter-screen for ADAM17 exosite hits; shares compounds with ADAM17 inh; 47% of 2,900 active; inhibition, % at 6.95 µM; recombinant ADAM10, EDANS/DABCYL FRET peptide cleavage, 3 h;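 active = mean inhibition over the triplicate runs exceeds the activity threshold set in the earlier primary screen, cut at about 20% in these data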;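 also: 0% = DMSO wells and 100% = marimastat wells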
# ADAM17 confirm – confirmation of inhibitors of human ADAM17; AID 743257; shares compounds with ADAM17 inh; 65% of 2,900 active; recombinant ADAM17, EDANS/DABCYL QFRET peptide cleavage; inhibition, % at 6.95 µM;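 active = mean inhibition across replicates above the hit cutoff set in the primary screen, cut at about 8.5% in these data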;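 also: 0% = DMSO wells and 100% = marimastat wells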
# * marks the source's active call; other numbers are inactive results; x = no result given.
SMILES,NPR2 activator,ADAM17 inh,ADAM10 inh,GC-A act,KLK7 zymogen act,ADAM10 confirm,ADAM17 ctr,ADAM10 ctr,ADAM17 confirm
O=C(Nc1nc2ccccc2s1)C1CCCN1S(=O)(=O)c1ccc(Cl)cc1 (stereo not given),-3,11*,30*,1,0,2,0,33*,17*
Cc1cccc(O)c1C,-6,-1,-13,1,-1,x,x,x,x
CC1(C(=O)NCc2ccc(C(F)(F)F)cc2)CCN1Cc1cc2ccccc2o1 (stereo not given),1,11*,24*,-2,0,2,0,15,7
COc1cccc(C2=CC(c3ccc(OC)c(OC)c3OC)n3nnnc3N2)c1 (stereo not given),3,-1,-6,-7,6,x,x,x,x
COC(=O)[C@]12C[C@H](CC(=O)NCC34CC5CC(CC(C5)C3)C4)C(=O)N(CCC3=CCCCC3)C1=C[C@H](C1CCCC1)O[C@@H]2C,-4,-7,-8,0,1,x,x,x,x
COc1cc(C(=O)c2ccccc2)c(OC)cc1C(=O)Nc1ccc(O)cc1,-4,15*,30*,-2,0,-1,1,0,3
Cc1ccc(C)c(C(=O)COC(=O)CCCC(=O)Nc2cc(C(F)(F)F)ccc2Cl)c1,-9,9.8*,20*,2,0,4,2,25*,11*
COc1ccccc1-c1nnc(-c2ccc(C)cc2)o1,-3,-5,-16,3,0,x,x,x,x
Nc1nc2c(Br)ccc(Br)c2cc1C(=O)NCc1cccc2ccccc12,-10,-6,-23,3,0,x,x,x,x
C#CCN(C[C@H]1[C@H](OC(=O)NCc2ccccc2F)[C@H](OC(=O)NCc2ccccc2F)C[C@H]2C(=O)N(c3ccccc3)C(=O)[C@@H]12)S(=O)(=O)c1ccc(C)cc1,0,9.0*,29*,5,0,7,2,9,5
Cc1cccc(C)c1Nc1nnc(SCC(=O)c2ccc(Br)s2)s1,-7,5,16,-8,0,x,x,x,x
Cc1ccc(C)c(OCc2nnc(N)s2)c1,3,-2,8,3,0,x,x,x,x
COc1ccc(C(c2c[nH]c3ccccc23)c2c[nH]c3ccccc23)cc1O,-15,11*,31*,-9,-1,13,4,43*,20*
Cc1ccc(Nc2nnc(SCC(=O)c3ccc(Br)s3)s2)c(C)c1,2,8.7*,24*,2,0,5,2,13,9.9*
O/N=C/c1cc(Br)ccc1OCc1cccc(F)c1,-14,11*,28*,4,0,4,1,18,9.5*
COc1c(C(C)(C)C)cc(S(=O)(=O)N2c3ccccc3C[C@H]2C)cc1C(C)(C)C,-1,0,6,-7,x,x,x,x,x
C=CCC[C@H](Cc1ccc(F)cc1)C(=O)OC[C@@H](Cc1c[nH]c2ccccc12)NC(=O)[C@@H](CC=C)CC(=O)N(CCO)Cc1ccccc1,-8,15*,41*,-2,0,12,3,48*,23*
CCCCCCNC(=O)CC(c1ccccc1)c1cc(Br)ccc1O (stereo not given),-13,23*,35*,-15,0,7,3,41*,22*
Cc1cc(C)cc(Nc2nc3c(S(=O)(=O)c4ccccc4)nnn3c3ccccc23)c1,19,2,-1,26,-1,x,x,x,x
COC(=O)[C@]12C[C@H](CC(=O)N3CCC(c4ccccc4)CC3)C(=O)N(CCc3ccc(OC)c(OC)c3)C1=C[C@H](C(C)C)O[C@@H]2C1CC1,-6,2,8,-5,1,x,x,x,x

# Source: PubChem BioAssay
